Test results reported in PubChem BioAssay (NCATS).
Results filed as inconclusive are left out. Calls of active or inactive are those of the source. The call rests on the fitted dose curve; in most records, active means well fitted inhibition curve with a large enough effect; inconclusive means small, poorly fitted or top-dose-only effect; inactive means flat fitted curve, though single readings scatter.

What was measured:
Assay in all cases: qHTS profiling for inhibitors of Plasmodium falciparum proliferation (AID 504749); further: nearly all actives have a fitted effect of over 60% in size
Conditions in all cases: P. falciparum in erythrocytes, SYBR Green DNA, 72 h; series mostly up to 28.7 µM
ECU = test system: ECU
Summary of the method: (§1)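 Infected RBCs, 0.3% parasitemia/2.5% Hct final; cpd 72 h, 37 C, 5% CO2; lysis buffer with saponin/triton/SYBR Green I, o/n RT dark; FI 485/535; norm. to artemisinin (0.29 uM) and DMSO.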

FAB9 = test system: FAB9
Summary of the method: as §1

GB4 = test system: GB4
Summary of the method: as §1

HB3 = test system: HB3
Summary of the method: as §1

ICS = test system: ICS
Summary of the method: as §1

JCK = test system: JCK
Summary of the method: as §1

N140 = test system: N140
Summary of the method: as §1

P93_24 = test system: P93_24
Summary of the method: as §1

P94_40 = test system: P94_40
Summary of the method: as §1

PAD = test system: PAD
Summary of the method: as §1

Measured: Potency
Potency means the concentration at half of the fitted maximal effect.

O=C1NCN(c2ccccc2)C12CCN(CC1COc3ccccc3O1)CC2 (stereo not given)
active: ICS 8.91 µM
not listed: PAD
inactive: all other assays above

CCCC1CCCCN1 (stereo not given)
inactive: all assays above

NCC(O)c1ccc(O)cc1 (stereo not given)
inactive: all assays above

NN=C(N)N
inactive: all assays above

CCCC(C)(COC(N)=O)COC(=O)NC(C)C (stereo not given)
inactive: all assays above

NP(N)(=O)NC(=O)c1ccc(F)cc1
inactive: all assays above

CC1OC(C)OC(C)O1 (stereo not given)
inactive: all assays above

NCC1(CC(=O)O)CCCCC1
inactive: all assays above

CN1CCN(C(=O)O[C@H]2c3nccnc3C(=O)N2c2ccc(Cl)cn2)CC1
inactive: all assays above

O=C(O)c1ccc2[nH]cc(CCCCN3CC=C(c4ccccc4)CC3)c2c1
inactive: all assays above

CC[N+]1(C)CCCC(OC(=O)C(O)(c2ccccc2)c2ccccc2)C1 (stereo not given)
inactive: all assays above

Oc1cccc2cccnc12
inactive: all assays above

FC(F)(F)c1cccc(C2=CCN(CCc3ccc4ccccc4c3)CC2)c1
inactive: all assays above

CCOP(=S)(OCC)Oc1cc(C)nc(C(C)C)n1
inactive: all assays above

CCC(C(N)=O)N1CCCC1=O (stereo not given)
inactive: all assays above

Cc1cccc(C)c1NC1=NCCCS1
inactive: ECU | FAB9 | HB3 | JCK
active: GB4 8.49 µM | ICS 12.6 µM

CN1C(=S)CN=C(c2ccccc2)c2cc(Cl)ccc21
inactive: all assays above

CCN(C(C)=O)c1cccc(-c2ccnc3c(C#N)cnn23)c1
inactive: all assays above

O=C(NC(O)C(Cl)(Cl)Cl)NC(O)C(Cl)(Cl)Cl (stereo not given)
inactive: all assays above

CC(=O)Nc1cc([As](=O)(O)O)ccc1O
inactive: all assays above

Clc1ccc(COC(Cn2ccnc2)c2ccc(Cl)cc2Cl)cc1 (stereo not given)
active: ECU 0.794 µM | FAB9 11.2 µM | GB4 1.69 µM | HB3 3.98 µM | ICS 0.631 µM | JCK 8.91 µM | N140 1.58 µM | P93_24 1.12 µM | P94_40 2 µM | PAD 2.51 µM

CC(=O)[C@H]1CC[C@H]2[C@@H]3CC[C@H]4C[C@H](O)CC[C@]4(C)[C@H]3C(=O)C[C@]12C
inactive: all assays above

CC(=O)[C@H]1CC[C@H]2[C@@H]3CC[C@H]4C[C@](C)(O)CC[C@]4(C)[C@H]3CC[C@]12C
inactive: all assays above

Cc1ncc(CNC(=O)N(CCCl)N=O)c(N)n1
inactive: all assays above

COc1ccccc1N1CCNCC1
inactive: all assays above

CC[N+](CC)(CC)CC
inactive: all assays above

CCN(CC)CCOC(=O)C(O)(c1ccccc1)c1ccccc1
inactive: all assays above

Nc1ccncc1
inactive: all assays above

NCC(CC(=O)O)c1ccc(Cl)cc1 (stereo not given)
inactive: all assays above

Oc1cc(Cl)ccc1Oc1ccc(Cl)cc1Cl
active: ECU 6.31 µM | FAB9 11.2 µM | GB4 4.78 µM | HB3 8.91 µM | ICS 1.58 µM | JCK 11.2 µM | N140 3.16 µM | P93_24 6.31 µM | P94_40 4.47 µM | PAD 5.01 µM

Oc1ccccc1-c1ccccc1
inactive: all assays above
